Experimental findings from ChEMBL document CHEMBL1961873, “Compounds: GSK PKIS; Assays: Nanosyn kinase panel” (2012) are described below.

Assay [1] deals with Fibroblast growth factor receptor 4 (Homo sapiens) (UniProt P22455). The note with it: at 1 µM.
Assay [2] has as its target Tyrosine-protein kinase Fgr (Homo sapiens) (UniProt P09769). The note with it: at 0.1 µM.
For assay [3] the target is unchanged. Particulars: at 1 µM.
Assay [4] concerns the target Vascular endothelial growth factor receptor 1 (Homo sapiens) (UniProt P17948). Particulars: at 0.1 µM.
Assay [5] has the same target. The note with it: at 1 µM.
Assay [6] concerns the target Receptor-type tyrosine-protein kinase FLT3 (Homo sapiens) (UniProt P36888). Particulars: at 0.1 µM.
The target is the same in assay [7]. Particulars: at 1 µM.
Assay [8] concerns T1, Receptor-type tyrosine-protein kinase FLT3 (Homo sapiens), P36888 [D835Y].
T1 sequence (whole entry): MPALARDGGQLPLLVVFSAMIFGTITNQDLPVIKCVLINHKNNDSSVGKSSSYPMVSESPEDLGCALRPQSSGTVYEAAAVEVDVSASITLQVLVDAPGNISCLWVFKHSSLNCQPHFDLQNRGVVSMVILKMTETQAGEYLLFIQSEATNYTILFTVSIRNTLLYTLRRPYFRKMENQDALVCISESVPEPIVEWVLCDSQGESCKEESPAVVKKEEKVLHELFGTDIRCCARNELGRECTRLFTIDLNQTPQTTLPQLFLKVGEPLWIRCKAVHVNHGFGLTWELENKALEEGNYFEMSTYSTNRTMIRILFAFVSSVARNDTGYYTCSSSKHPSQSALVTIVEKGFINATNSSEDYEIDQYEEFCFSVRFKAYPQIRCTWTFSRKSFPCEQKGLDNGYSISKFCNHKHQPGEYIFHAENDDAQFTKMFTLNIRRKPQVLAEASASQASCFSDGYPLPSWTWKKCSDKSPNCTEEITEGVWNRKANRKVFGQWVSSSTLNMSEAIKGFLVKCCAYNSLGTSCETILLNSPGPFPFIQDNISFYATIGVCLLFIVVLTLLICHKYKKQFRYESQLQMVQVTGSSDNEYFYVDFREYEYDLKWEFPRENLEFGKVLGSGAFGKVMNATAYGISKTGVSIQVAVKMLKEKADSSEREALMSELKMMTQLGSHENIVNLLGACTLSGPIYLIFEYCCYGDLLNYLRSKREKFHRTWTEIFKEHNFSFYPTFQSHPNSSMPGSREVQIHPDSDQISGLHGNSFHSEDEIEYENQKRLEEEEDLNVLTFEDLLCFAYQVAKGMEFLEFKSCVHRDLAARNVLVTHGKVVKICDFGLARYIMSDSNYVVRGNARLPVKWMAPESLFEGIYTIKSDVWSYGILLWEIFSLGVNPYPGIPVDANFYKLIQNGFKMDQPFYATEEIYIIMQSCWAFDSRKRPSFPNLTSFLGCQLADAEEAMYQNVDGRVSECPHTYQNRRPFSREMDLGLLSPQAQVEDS
The note with it: at 0.1 µM.

The target of assay [9] is Non-receptor tyrosine-protein kinase TYK2 (Homo sapiens) (UniProt P29597). The note with it: at 1 µM.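 Note: values are mean percent inhibition of TYK2 kinase.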
The target in assay [10] is T2, Tyrosine-protein kinase receptor TYRO3 (Homo sapiens) (UniProt Q06418).
T2 sequence (whole entry): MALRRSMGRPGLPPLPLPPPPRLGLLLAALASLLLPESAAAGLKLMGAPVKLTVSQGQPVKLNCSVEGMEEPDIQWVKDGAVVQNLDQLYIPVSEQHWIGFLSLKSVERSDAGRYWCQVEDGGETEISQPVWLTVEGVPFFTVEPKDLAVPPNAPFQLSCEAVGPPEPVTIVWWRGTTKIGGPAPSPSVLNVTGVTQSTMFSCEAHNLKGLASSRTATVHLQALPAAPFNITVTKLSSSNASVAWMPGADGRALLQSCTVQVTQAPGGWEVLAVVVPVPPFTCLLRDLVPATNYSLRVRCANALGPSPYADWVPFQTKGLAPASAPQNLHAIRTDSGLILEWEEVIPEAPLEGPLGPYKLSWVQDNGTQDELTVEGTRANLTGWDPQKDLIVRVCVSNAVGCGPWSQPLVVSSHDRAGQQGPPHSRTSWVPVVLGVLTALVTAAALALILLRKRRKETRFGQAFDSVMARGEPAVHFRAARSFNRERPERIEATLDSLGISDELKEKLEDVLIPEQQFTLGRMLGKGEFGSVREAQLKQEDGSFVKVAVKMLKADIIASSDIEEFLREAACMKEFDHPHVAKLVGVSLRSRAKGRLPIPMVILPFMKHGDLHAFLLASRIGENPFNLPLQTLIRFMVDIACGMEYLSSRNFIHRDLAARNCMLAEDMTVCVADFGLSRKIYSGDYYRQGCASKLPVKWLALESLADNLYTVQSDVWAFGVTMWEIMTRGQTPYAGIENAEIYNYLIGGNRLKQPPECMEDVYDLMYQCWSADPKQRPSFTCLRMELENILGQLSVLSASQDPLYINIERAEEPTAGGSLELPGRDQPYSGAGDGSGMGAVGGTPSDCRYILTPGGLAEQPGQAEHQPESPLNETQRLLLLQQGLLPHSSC
Particulars: at 0.1 µM.

Assay [11] concerns the target T2, Tyrosine-protein kinase receptor TYRO3 (Homo sapiens). Particulars: at 1 µM.
In assay [12] the target is Tyrosine-protein kinase Yes (Homo sapiens) (UniProt P07947). The note with it: at 0.1 µM.
Assay [13] shares this target. Particulars: at 1 µM.
For assay [14], the target named is T3, Tyrosine-protein kinase ZAP-70 (Homo sapiens) (UniProt P43403).
T3 sequence (whole entry): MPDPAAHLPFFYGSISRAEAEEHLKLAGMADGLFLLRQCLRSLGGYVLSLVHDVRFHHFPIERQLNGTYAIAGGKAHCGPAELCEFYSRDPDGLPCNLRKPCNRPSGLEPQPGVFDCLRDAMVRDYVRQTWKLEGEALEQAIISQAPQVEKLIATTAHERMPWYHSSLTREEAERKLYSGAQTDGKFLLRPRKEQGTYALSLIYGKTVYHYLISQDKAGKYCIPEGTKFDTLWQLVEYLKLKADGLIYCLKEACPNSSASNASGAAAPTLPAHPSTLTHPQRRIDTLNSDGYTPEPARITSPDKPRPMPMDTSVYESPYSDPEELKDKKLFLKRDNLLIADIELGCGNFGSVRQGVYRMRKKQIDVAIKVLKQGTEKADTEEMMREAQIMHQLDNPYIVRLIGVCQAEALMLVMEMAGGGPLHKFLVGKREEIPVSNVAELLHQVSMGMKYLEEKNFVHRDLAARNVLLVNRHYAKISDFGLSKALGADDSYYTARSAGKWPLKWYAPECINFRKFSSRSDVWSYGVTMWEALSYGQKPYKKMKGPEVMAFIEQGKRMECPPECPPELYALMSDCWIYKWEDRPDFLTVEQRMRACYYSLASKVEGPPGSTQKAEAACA
Particulars: at 0.1 µM.

The target of assay [15] is T3, Tyrosine-protein kinase ZAP-70 (Homo sapiens). The note with it: at 1 µM.
In assay [16] the target is Serine/threonine-protein kinase B-raf (Homo sapiens) (UniProt P15056). Particulars: at 0.1 µM.
The target is the same in assay [17]. Particulars: at 1 µM.
Assay [18] relates to Serine/threonine-protein kinase B-raf (Homo sapiens), P15056 [V600E]. The note with it: at 0.1 µM.
For assay [19] the test system is unchanged. Particulars: at 1 µM.
In assay [20] the target is RAF proto-oncogene serine/threonine-protein kinase (Homo sapiens) (UniProt P04049). The note with it: at 0.1 µM.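 Note: values are mean CRAF kinase inhibition from profiling of the GSK Published Kinase Inhibitor Set.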

Chain of Vascular endothelial growth factor receptor 1 (Homo sapiens) (P17948 whole entry): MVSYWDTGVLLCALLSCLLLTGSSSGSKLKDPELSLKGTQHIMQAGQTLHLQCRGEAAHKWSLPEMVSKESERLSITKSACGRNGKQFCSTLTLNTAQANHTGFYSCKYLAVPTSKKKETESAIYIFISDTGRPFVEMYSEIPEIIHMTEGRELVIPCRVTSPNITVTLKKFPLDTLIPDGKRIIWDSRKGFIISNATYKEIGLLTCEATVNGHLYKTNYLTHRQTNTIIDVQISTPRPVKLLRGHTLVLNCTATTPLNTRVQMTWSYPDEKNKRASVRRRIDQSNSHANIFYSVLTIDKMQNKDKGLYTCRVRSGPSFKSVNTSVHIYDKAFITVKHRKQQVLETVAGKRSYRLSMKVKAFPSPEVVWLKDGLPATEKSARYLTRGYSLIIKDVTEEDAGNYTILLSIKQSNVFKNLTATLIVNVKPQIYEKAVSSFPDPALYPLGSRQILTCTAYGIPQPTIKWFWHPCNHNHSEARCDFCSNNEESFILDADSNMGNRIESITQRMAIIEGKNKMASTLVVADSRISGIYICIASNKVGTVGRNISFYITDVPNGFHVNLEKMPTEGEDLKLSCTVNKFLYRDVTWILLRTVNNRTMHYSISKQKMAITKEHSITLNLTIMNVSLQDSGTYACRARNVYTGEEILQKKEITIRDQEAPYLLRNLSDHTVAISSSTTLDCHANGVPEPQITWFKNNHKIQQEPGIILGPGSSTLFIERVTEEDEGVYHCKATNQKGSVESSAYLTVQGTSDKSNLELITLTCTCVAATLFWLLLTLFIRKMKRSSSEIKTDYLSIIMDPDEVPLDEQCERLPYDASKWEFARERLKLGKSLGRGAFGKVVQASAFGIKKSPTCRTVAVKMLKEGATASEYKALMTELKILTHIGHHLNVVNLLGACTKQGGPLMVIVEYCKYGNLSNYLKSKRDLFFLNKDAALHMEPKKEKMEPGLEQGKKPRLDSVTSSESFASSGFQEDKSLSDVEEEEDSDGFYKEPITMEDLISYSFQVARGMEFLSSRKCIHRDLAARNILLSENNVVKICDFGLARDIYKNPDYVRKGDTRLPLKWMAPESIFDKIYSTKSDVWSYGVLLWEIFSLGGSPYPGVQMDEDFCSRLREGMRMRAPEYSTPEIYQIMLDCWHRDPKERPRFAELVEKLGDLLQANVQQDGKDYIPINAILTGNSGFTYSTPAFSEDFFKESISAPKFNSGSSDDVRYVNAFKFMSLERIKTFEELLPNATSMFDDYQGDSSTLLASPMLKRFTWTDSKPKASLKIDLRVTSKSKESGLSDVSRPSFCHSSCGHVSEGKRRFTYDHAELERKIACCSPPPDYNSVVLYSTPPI
Chain of Serine/threonine-protein kinase B-raf (Homo sapiens) (P15056 whole entry): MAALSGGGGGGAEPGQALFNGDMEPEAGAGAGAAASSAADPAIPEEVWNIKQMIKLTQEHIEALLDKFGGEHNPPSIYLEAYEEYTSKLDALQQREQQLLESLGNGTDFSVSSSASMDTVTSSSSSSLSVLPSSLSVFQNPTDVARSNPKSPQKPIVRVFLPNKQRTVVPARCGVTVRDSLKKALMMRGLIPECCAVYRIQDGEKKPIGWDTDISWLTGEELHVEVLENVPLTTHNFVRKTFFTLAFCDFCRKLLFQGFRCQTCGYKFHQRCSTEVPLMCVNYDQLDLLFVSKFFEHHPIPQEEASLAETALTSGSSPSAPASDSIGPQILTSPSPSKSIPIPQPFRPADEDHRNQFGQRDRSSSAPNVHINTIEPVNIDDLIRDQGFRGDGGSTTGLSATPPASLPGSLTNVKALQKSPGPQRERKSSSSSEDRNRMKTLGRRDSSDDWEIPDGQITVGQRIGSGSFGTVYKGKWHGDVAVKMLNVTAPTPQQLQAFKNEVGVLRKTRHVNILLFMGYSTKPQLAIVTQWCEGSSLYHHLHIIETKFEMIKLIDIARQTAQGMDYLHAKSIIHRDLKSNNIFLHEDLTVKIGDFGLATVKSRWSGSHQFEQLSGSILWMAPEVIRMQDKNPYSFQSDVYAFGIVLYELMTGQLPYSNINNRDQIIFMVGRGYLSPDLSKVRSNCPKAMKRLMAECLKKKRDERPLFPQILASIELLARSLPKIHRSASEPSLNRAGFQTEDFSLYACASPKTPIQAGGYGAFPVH
Chain of Tyrosine-protein kinase Fgr (Homo sapiens) (P09769 2-529 limits assumed): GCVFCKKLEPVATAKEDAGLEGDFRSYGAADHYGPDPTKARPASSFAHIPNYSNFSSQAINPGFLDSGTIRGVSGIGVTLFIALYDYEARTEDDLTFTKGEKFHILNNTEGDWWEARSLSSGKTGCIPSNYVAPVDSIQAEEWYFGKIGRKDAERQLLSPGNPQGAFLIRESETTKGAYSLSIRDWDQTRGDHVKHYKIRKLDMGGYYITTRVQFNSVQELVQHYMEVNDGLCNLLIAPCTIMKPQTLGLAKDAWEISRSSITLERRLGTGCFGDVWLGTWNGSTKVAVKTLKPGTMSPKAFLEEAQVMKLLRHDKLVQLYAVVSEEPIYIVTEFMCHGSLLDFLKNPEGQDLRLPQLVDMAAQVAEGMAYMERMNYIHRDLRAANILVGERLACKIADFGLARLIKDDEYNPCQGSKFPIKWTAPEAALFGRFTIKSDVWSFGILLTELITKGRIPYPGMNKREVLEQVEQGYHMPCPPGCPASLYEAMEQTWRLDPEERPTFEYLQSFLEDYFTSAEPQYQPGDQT
Chain of Fibroblast growth factor receptor 4 (Homo sapiens) (P22455 22-802 limits assumed): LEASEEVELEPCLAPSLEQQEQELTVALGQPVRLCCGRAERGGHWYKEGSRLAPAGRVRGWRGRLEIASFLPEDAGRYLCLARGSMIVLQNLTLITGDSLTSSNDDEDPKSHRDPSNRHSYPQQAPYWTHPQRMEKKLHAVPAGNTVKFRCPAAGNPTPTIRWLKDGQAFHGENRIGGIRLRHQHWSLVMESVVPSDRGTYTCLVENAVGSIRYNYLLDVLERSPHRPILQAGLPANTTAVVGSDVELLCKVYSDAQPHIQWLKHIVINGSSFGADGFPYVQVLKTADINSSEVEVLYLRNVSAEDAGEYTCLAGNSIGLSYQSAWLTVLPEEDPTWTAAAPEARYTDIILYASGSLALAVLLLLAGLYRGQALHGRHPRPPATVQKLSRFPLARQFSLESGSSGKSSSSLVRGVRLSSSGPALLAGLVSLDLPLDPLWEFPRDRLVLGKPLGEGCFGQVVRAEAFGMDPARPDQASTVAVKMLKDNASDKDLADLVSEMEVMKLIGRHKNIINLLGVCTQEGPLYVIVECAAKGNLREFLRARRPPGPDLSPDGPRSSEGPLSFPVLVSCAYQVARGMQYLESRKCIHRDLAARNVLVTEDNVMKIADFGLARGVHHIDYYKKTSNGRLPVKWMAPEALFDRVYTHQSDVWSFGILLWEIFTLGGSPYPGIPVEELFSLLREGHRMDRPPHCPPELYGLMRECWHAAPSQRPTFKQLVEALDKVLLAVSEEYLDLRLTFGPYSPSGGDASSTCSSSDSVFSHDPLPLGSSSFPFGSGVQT
Chain of Non-receptor tyrosine-protein kinase TYK2 (Homo sapiens) (P29597 whole entry): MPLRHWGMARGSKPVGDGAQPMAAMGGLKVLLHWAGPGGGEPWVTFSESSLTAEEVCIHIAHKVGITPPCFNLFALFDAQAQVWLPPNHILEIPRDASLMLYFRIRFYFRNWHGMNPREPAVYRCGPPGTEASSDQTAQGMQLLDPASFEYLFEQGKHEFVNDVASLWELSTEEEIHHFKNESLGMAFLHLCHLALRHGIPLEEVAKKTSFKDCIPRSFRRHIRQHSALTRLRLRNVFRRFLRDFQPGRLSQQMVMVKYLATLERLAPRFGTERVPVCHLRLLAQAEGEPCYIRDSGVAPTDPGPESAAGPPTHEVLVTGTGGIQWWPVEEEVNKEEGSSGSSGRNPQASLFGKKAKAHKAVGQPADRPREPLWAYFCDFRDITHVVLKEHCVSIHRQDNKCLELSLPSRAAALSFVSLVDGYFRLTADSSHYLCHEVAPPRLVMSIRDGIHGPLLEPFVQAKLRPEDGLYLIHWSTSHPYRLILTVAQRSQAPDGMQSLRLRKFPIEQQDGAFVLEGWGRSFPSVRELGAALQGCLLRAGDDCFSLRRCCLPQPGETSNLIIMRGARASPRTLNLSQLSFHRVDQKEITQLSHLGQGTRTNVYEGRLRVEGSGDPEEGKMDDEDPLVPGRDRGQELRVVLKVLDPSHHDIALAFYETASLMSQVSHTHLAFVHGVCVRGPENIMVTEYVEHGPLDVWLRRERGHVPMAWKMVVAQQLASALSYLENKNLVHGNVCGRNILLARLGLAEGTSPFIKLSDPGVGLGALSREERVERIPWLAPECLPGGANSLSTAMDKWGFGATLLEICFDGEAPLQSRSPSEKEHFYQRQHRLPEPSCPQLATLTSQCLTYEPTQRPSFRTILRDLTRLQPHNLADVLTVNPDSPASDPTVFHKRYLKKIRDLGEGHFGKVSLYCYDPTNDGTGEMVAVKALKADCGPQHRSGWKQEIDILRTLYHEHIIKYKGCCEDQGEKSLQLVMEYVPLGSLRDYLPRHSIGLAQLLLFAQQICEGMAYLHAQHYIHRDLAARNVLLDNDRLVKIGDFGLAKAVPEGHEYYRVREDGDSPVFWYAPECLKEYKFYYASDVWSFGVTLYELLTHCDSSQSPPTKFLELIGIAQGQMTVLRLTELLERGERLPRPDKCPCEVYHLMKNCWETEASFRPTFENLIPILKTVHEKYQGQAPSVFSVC
Chain of Serine/threonine-protein kinase B-raf (Homo sapiens), P15056 [V600E] (P15056 whole entry V600E): as the sequence (P15056 whole entry) above, with V600E counted along it

The inhibition is the change of the read-out against control, counted positive when it falls. As for `OCCCNc1nccc(-c2c(-c3ccc(F)cc3)nn3cc(C(F)(F)F)ccc23)n1`, the inhibition in [1] is 0.98%; in assay [2], 2.9%; in [3], 8.24%; in [4] it was 1.4%; in [5], 3.41%; in [6], 1.66%. The inhibition in assay [7] was 3.11%; in [8], -1.23%; in [9] it was -1.77%; in [10], 1.9%; in [11] it was 1.03%; in assay [12] it was 1.78%. Moreover, the inhibition is 1.85% in assay [13]; 2.54% in assay [14]; -1.3% in assay [15]; 3.71% in assay [16]; 11.6% in assay [17]; 2.84% in assay [18]. The values for the inhibition in assay [19] and in assay [20] were 9.93% and 0.53%, respectively.
Consider `Cc1nnc(-c2cccc(-c3ccc(C(=O)NCC4CC4)cc3)c2)o1`, for which the inhibition in assay [1] is 0.59%; in assay [2] it was 5.74%; in assay [3] it was 2.02%; in assay [4], 3.18%; in assay [5], 1.49%; in assay [6], 1.38%. Moreover, the inhibition was 4.66% in assay [7]; -2.89% in assay [8]; -4.07% in assay [9]; 4.15% in assay [10]; 4.17% in assay [11]; 5.35% in assay [12]. Further, the inhibition in [13] turned out to be 7.53%; in assay [14], 4.93%; in assay [15], 7.42%; in assay [16] it was 8.68%; in [17] it was 6.82%; in [18], 7.4%. In addition, the inhibition in [19] is 5.64%; in assay [20] it was -0.41%.
Turning to `NC(=O)c1ccc2c(-c3ccnc(NCCCO)n3)c(-c3ccc(F)cc3)nn2c1`, the inhibition was determined as 1.22% in assay [1]; 3.07% in [2]; 12.1% in assay [3]; 3.74% in assay [4]; 3.53% in assay [5]; 4.12% in assay [6]. The inhibition is 5.06% in assay [7]; 2.33% in assay [8]; -5.12% in [9]; 3.03% in assay [10]; 3.98% in assay [11]; 2.77% in assay [12]. In addition, the inhibition in [13] came to 10.9%; in assay [14], 1.7%; in [15], 1.63%; in [16] it was 10.9%; in assay [17], 22.2%; in assay [18], 9.67%. Besides, the inhibition is 19.7% in assay [19] and -3.29% in assay [20].
On to `CS(=O)(=O)Nc1ccc(-c2ccc3c(NC(=O)C4CC4)n[nH]c3c2)cc1`, for which the inhibition in assay [1] is 0.84%; in assay [2], 1.59%; in assay [3], 7.28%; in assay [4] it was 1.26%; in assay [5], 3.04%; in assay [6], -0.08%. For the same molecule, the inhibition in assay [7] is 5.66%; in assay [8], 1.14%; in [9] it was -2.13%; in assay [10] it was 2.75%; in [11] it was 13.6%; in [12], -0.59%. The inhibition in [13] came to 4.94%; in [14] it was 1.11%; in assay [15], 3.42%; in assay [16], 4.42%; in [17], 6.73%; in assay [18], 4.74%. In addition, the inhibition in assay [19] was determined as 6.11%; in assay [20], 4.35%.
Consider `CS(=O)(=O)CCNCc1ccc(-c2ccc3ncnc(Nc4ccc(OCc5cccc(C(F)(F)F)c5)cc4)c3c2)o1`, for which the inhibition in assay [1] came to 1.52%; in assay [2], 0.16%; in assay [3] it was 3.55%; in assay [4] it was 1.21%; in [5], 2.94%; in assay [6], 10.4%. Also, the inhibition in [7] is 28.9%; in assay [8], 0.04%; in [9] it was -4.13%; in [10] it was 0.61%; in assay [11], 0.73%; in assay [12], 0.5%. The inhibition in [13] stood at 5.33%; in [14], 3.18%; in [15] it was 0.41%; in assay [16], 6.08%; in [17], 8.69%; in assay [18] it was 4.37%. Also, the values for the inhibition in assay [19] and in [20] were 5.8% and 1.96%, respectively.
Regarding `Fc1cccc(COc2ccc(Nc3ncncc3C#Cc3ccccc3)cc2Cl)c1`, the inhibition in [1] worked out at 0.25%; in assay [2], 5.41%; in assay [3] it was 2.24%; in assay [4] it was 1.51%; in assay [5] it was 1.02%; in assay [6], 2.67%. Besides, the inhibition in [7] is 5.4%; in [8], 4.26%; in [9], -1.45%; in [10], 2.1%; in assay [11], 9.44%; in assay [12], 4.11%. Also, the inhibition in assay [13] came out at 3.65%; in assay [14] it was 2.29%; in [15], 1.11%; in assay [16], 6.77%; in assay [17], 4.45%; in assay [18], 6.66%. The inhibition is 5.53% in assay [19] and -0.3% in [20].
Turning to `COc1cccc(-n2ncc3c(N/N=C/c4ccc(C(=O)NCCN(C)C)cc4)ncnc32)c1`, the inhibition in assay [1] stood at 4.18%; in assay [2], 47.4%; in [3], 82.1%; in assay [4], 8.45%; in assay [5], 37.3%; in assay [6], 14%. The inhibition in assay [7] worked out at 54.9%; in assay [8], 30.8%; in assay [9], 5.84%; in [10], 16.6%; in assay [11], 60.6%; in assay [12] it was 58.5%. Further, the inhibition in assay [13] was 86%; in assay [14], -2.3%; in assay [15], 4.14%; in [16] it was 11.1%; in [17], 27.8%; in [18], 9.71%. Further, the inhibition in assay [19] turned out to be 23.6%; in [20], 2.11%.
